Measured values published in ChEMBL document CHEMBL3988442, “University of Dundee, Small-Polar-MMV Screening Library” (2021).
The campaign covered roughly 53,000 compounds. About 900 (1.7%) showed an effect of 50% or more. Many of the other results were omitted from the sample, so strong results are more common in it than they were.

System: Mycobacterium tuberculosis
Experiment: Cornell - Phenotypic assay to identify agents that inhibit growth of Mycobacterium tuberculosis
Assay type: functional
Set-up: scale not given: direction of the effect not stated beside the values
Conditions: 10 mM as filed; unlikely as a test dose

SMILES	Percent Effect [%]
CCC(CO)NCc1ccc(-c2ccc(Cl)cc2)o1.Cl (stereo not given)	16.24
CN(CCOc1ccccc1F)C1CCOC1=O (stereo not given)	-18.35
CNC(=O)C1CCN(C(=O)NCc2ccc(-c3ccn[nH]3)cc2)CC1	-24.99
Cc1cc(C(=O)N2CCN(c3nc4ccccc4s3)CC2)no1	-60.39
CN1CCC(NC(=O)Nc2ccc(F)c(Br)c2)C1=O (stereo not given)	-9.143
COc1ncccc1CNC(=O)NC(C)Cn1cccn1 (stereo not given)	-6.466
Cn1cc(CN2CCOC3(CCCN(c4cccc(F)c4)C3)C2)cn1.O=C(O)C(F)(F)F.O=C(O)C(F)(F)F (stereo not given)	-3.324
O=S1(=O)C[C@@H]2[C@H](C1)N(Cc1cc(Cl)cc(Cl)c1)CCN2CCO	-11.47
CC(=O)N1CCN(c2cc(C)ncn2)CC(CO)C1 (stereo not given)	21.65
Cc1ccc(CNCc2cccc(NC(=O)CCN3CCOCC3)c2)s1	14.02
COC(=O)C(NC(=O)Nc1ccc(C(C)=O)cc1)C(C)C (stereo not given)	6.824
Cn1nc(CN2CCCN(C3CCCC3)CC2)c2c(Cl)cccc21	60.03
O=C(O)C1CCCN1c1nc(C2CC2)cc(C(F)(F)F)n1 (stereo not given)	4.747
CCCNC(=O)NC(=O)CNC(C)(C)c1ccc2c(c1)OCO2	0.4574
C/N=C1\c2cc3cc(OC)ccc3n2CCN1Cc1ccccc1.O=C(O)C(F)(F)F	22.23
CCOc1ccc(NC(=O)Cn2cc(I)cn2)cc1	8.752
OC(CN1CCN(CC2CCCCC2)CC1)c1ccccc1 (stereo not given)	2.655
Cc1cccc(NC2CCN(C(=O)Nc3ccncc3)CC2)n1	-35.06
Cc1nnc(NC(=O)c2cc(S(=O)(=O)N3CCSCC3)c[nH]2)s1	-1.205
Cc1nc(CN2C(=O)CC[C@@H]3[C@H]2CCN3C2CCOC2)cs1.O=C(O)C(F)(F)F (stereo not given in full)	9.813
FC(F)(F)c1cc(C2CCCN(c3ncccn3)C2)n2ccnc2n1 (stereo not given)	58.69
COc1cccc(CN(C)C(=O)CCC(=O)c2ccccc2)c1OC	8.094

SMILES	Percent Effect [%]
Fc1ccc(OC2CCN(CCn3cncn3)CC2)cc1	21.61
Cc1ncc2c(n1)CN(CC(=O)Nc1cccnc1)CC2	-17.74
COc1cccc(Nc2nc(N3CCCC3)nc3c2CNCC3)c1.Cl	17.23
CCSc1cc(C(=O)NCCc2nnc(-c3ccco3)[nH]2)ccn1	-11.72
CC(C)c1cc(N2CCN(c3ccc(O)cc3)CC2)n2nccc2n1	106.1
CNc1cncc(C2CCCN2C(=O)CCn2ccnc2)n1 (stereo not given)	-11.08
Cc1nnc(CN(Cc2ccc3c(c2)OCO3)C2CCC(C)CC2)o1 (stereo not given)	50.97
CCN(CC)C(=O)Nc1ccc(N2CCSCC2)cc1C	107.3
Cc1nnc(CN2CCCC2c2ccsc2)o1 (stereo not given)	14.43
COc1ccc(F)cc1CN(CC(N)=O)C(C)C	-0.4736
CCN(CC)C(=O)CN1CCC2(C=Cc3cc(Cl)c(C)cc3O2)CC1	52.2
CCN1C(=O)CC[C@@H]2N(C(=O)CCn3nccc3C)CCCC[C@@]21C	10.33
Cc1ccccc1CC(=O)N1CCCn2cncc2C1	-17.85
Cc1ccc(C(=O)N2CC(Oc3ccccc3C)C2)s1	67.58
CC(C)(C)c1n[nH]cc1CNCC1CCN(C2CC2)C1.Cl (stereo not given)	94.59
O=C(Nc1ccc(Br)cc1F)c1cc(CN2CCOCC2)on1	74.1
Cc1cc(C)nc(N2CCC(Cn3cc(C(N)=O)cn3)CC2)n1	-23.62
O=C(NCC1CC1)C1CCC2(CCN(C(=O)c3ccoc3)CC2)O1 (stereo not given)	-8.481
Cl.NC1CCc2nc(-c3cccnc3)nc(Nc3ccc(F)cc3)c2C1 (stereo not given)	98.04
CN(C)C(=O)C1CN(Cc2ccc(C#N)cc2F)c2ccccc2O1 (stereo not given)	104.6
CN(C)CCN(C)c1ccc(-c2nc(COc3ccccc3)no2)cn1	54.95
Cc1[nH]/c(=N/C(=O)Cn2nc(N3CCOCC3)ccc2=O)sc1C	-3.782

SMILES	Percent Effect [%]
O=C1C(Sc2nnnn2C2CC2)CCN1c1ccccc1F (stereo not given)	-21.88
CCC(CO)NC(=O)Nc1ccc(OCC(F)(F)F)c(C)c1 (stereo not given)	-5.78
CC(=O)N1CCN(c2cnccn2)CC(CO)C1 (stereo not given)	10.91
Cc1c(CNCc2nn(-c3ccccc3)c3c2CCC3)cc(C#N)n1C	0.6388
Cc1cc(C)c2[nH]c(=O)c(CN3CCC(O)(CN(C)C)C3)cc2c1 (stereo not given)	15.85
O=C1CC[C@@H](CN(Cc2ccncc2)Cc2nc(-c3cccs3)no2)N1	-23.52
Cc1cnc(NC(=O)c2csc(NC3CCCC3)n2)s1	99.29
COc1cc(CC2CC(c3ccc4c(c3)OCO4)=NO2)cc2c1OCO2 (stereo not given)	30.67
Cc1ccccc1C1CCCN1Cc1ccc(S(=O)(=O)N(C)C)o1 (stereo not given)	23.54
CC(C)c1cc(C2CCCN2C(=O)CN2C(=O)OC(C)(C)C2=O)no1 (stereo not given)	16.26
COc1cccc(CN2CCC(CO)(Cc3ccc(Cl)cc3)CC2)c1O	91.19
COC(=O)c1ccc(N2CCC(N(C)c3ccccc3)CC2)nn1	11.3
CS(=O)(=O)c1cnc(N2CCCC2)nc1C1CCN(C(=O)C2CC2)CC1	60.16
Cc1noc(CCCC(=O)NCCc2cc3ccccc3[nH]2)n1	55.01
CC(=O)NCCN1CCC(c2cccs2)CC1	5.988
Cc1cc2ccccc2n1CCC(=O)N1CCCC1Cn1cccn1 (stereo not given)	91.97
Cc1c(C(=O)N(C)CC(F)(F)F)nnn1-c1ccc(F)cc1	26.05
COC1CCN(C(=O)Cn2ccc3ccccc32)CC1	2.586
Cc1ccnc(C2CCN(C(=O)c3cnn(C)c3)CC2)n1	19.18
CC(Nc1nc(-c2ccccc2)nc2c1CCNCC2)c1nccs1 (stereo not given)	28.69
CCCC(NC(=O)c1occc1C)c1nnn[nH]1 (stereo not given)	-83.42
CCC(=O)Nc1ccc2c(c1)C1(CCOCC1)CN2CCF.O=C(O)C(F)(F)F	2.387

SMILES	Percent Effect [%]
Cc1c(CN(C)c2cc(C3CCCNC3)ncn2)[nH]c2ccccc12 (stereo not given)	61.5
CS(=O)(=O)NCCNCc1ccc(Br)s1.Cl	-4.859
CN(CCS(=O)(=O)c1cc(Cl)ccc1Cl)CC(=O)Nc1cccc(F)c1	108.9
Cc1cc2c(cc1C)OC1(C=C2)CCN(CC(=O)N2CCOCC2)CC1	44.67
COc1ccccc1NCc1cscn1.Cl	16.2
CC[C@@H]1N(Cc2ccsc2)CCC[C@]12CCC(=O)N2CCOC.O=C(O)C(F)(F)F	13.62
COc1ccccc1NC(=O)Cn1c(=O)nc(N)c2cc(C)sc21	-16.18
O=C(NCCc1coc(-c2ccc(F)cc2)n1)NC1CC1	9.97
CCCc1nc(N[C@H]2COC[C@@H]2N2CCCCC2)c2cnn(C)c2n1	6.118
c1nc(-c2nc(C3CCOC3)no2)cs1 (stereo not given)	-30.96
Cc1cc(-c2nccs2)nc(C2CCN(Cc3cccs3)CC2)n1	25.07
CCn1cc(CN2CCCN(C(=O)CCc3ccccc3)CC2)cn1	-0.8409
CCS(=O)(=O)Nc1ccn(Cc2ccc(F)cc2Cl)n1	28.06
Cc1cccc(CN2CCC3(CCN(c4ncccn4)C3)C2=O)c1 (stereo not given)	5.151
COCCN1C(=O)[C@H]2CC[C@@H]1CN(Cc1nnc(C3CC3)o1)C2	-7.325
CC(C)c1n[nH]c(C(=O)Nc2ccnn2C(C)C)c1Br	-19.54
CN(C)CC(=O)N1CCN(C(=O)c2cccc3[nH]ncc23)CC1	11.64
CCOc1ccccc1CCC(=O)Nc1c(C)nn(C)c1C	-20.08
COc1cccc(OCC(=O)N2CCOc3ccncc32)c1	-4.09
CC(C)c1nn(C)c(N(C)C)c1CNC1CCCCNC1=O (stereo not given)	91.87
CCc1cc(-c2ccnc3c2ccn3C)nc(N2CCOCC2)n1	3.05
Cc1nc(N(C)C)nc(C)c1NS(=O)(=O)c1ccc(OC(F)(F)F)cc1	21.9

SMILES	Percent Effect [%]
Cc1nn(C)c(C)c1CNC1CCOc2ccccc21 (stereo not given)	106.6
Cc1noc(C(C)Nc2ccc3c(c2)CCC3)n1 (stereo not given)	-0.4193
COCCNC(=O)c1ccoc1CN1c2ccccc2CC1C (stereo not given)	34.19
CCc1c(O)n(C(C)CC)c(SCC(=O)c2ccccc2)nc1=O (stereo not given)	28.35
Cc1nc(-c2ccc(CO)cc2)cc(C2CCNCC2)n1.Cl	12.1
Cc1nn(C)cc1CN1CCCC1c1cccc(Nc2nccs2)n1 (stereo not given)	56.13
OCCc1cc(C2CCCN2c2ncccn2)n[nH]1 (stereo not given)	5.746
CN1[C@@H](C(=O)NCC2CC2)C[C@@H]2CN(Cc3ccco3)C[C@@H]21	11.69
Cc1cc(C(=O)N2CCc3c(CN(C)C(C)C)n[nH]c3C2)[nH]n1	21.29
CC(=O)Nc1cccc(OCCNC(=O)N(C)Cc2ccco2)c1	2.051
Cc1cc(=O)[nH]c(-n2nc(-c3ccccc3)cc2N)n1	94.92
CCC1CNCc2cc3c(OC)ccc(OC)c3nc2O1 (stereo not given)	6.248
Cc1nc2ccccn2c1CC(=O)N[C@@H]1CC[C@@H](N2CCCC2)[C@@H]1O	13.48
CCCc1cc(C(=O)NCCC2=CCCCC2)[nH]n1	32.79
CCc1noc(CNc2ccc(C(=O)N3CCCC3)cc2C)n1	-69.23
O=C(NCc1cccnc1)[C@H]1C[C@@H]2CCN(c3ccncn3)C[C@H]2O1.O=C(O)C(F)(F)F.O=C(O)C(F)(F)F	15.26
CO[C@@H]1CC[C@H]2[C@H]1OCCN2C(=O)COc1ccc(F)cc1	15.86
Cc1cnc(C(=O)N2CCC3(CCN3Cc3ccc(F)cc3)C2)cn1.O=C(O)C(F)(F)F (stereo not given)	-0.7224
Cc1cccc(CNC(Cc2ccsc2)c2nc(C)c(C)s2)n1.Cl (stereo not given)	47.96
O=C(CC1CC1)N1CCN(Cc2ccncc2)c2ncccc2C1.O=C(O)C(F)(F)F.O=C(O)C(F)(F)F	7.793
CC(=O)NCCNc1nc(-c2ccccn2)nc2c1c(C)nn2C	12.46
Cc1cc(C)nc(N2CCc3ccc(OC(F)F)cc3C2)n1	108.4
